IL1B secr inh = inflammasome signaling inhibition, IL-1 beta readout; THP-1 LPS/ATP IL-1B secretion, AlphaLISA, 16 h; active compounds read low; hit rate 4.7% among 360,000; activity change, % at 57.5 µM; in the data active = activity change below about -50%; inconclusive = mostly about -30% to -49%; also: % is scaled to controls: 0 for no effect and ±100 for the full control effect
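THP-1 cells pretreated 1 hr with compounds (up to 57.5 uM final), then stimulated with LPS (250 ng/mL final) plus ATP (1.25 mM final); secreted IL-1B measured by AlphaLISA after 16 hr, decreased signal indicating inhibition.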
TDP1 block = blocks human tyrosyl-DNA phosphodiesterase 1; recombinant TDP1, AlphaScreen DNA substrate cleavage; Potency, µM (top dose mostly 130 µM), without a hit: top-dose activity change, negative = inhibition, actives largely listed as inhibitors; hit rate 0.28% among 350,000; AID 485290; also: potency is read from the fitted curve at half-maximal effect; % is scaled to controls: 0 for no effect and ±100 for the full control effect; nearly all actives have a fitted effect of over 40% in size
Target sequence (Q9NUW8 whole entry, looked up): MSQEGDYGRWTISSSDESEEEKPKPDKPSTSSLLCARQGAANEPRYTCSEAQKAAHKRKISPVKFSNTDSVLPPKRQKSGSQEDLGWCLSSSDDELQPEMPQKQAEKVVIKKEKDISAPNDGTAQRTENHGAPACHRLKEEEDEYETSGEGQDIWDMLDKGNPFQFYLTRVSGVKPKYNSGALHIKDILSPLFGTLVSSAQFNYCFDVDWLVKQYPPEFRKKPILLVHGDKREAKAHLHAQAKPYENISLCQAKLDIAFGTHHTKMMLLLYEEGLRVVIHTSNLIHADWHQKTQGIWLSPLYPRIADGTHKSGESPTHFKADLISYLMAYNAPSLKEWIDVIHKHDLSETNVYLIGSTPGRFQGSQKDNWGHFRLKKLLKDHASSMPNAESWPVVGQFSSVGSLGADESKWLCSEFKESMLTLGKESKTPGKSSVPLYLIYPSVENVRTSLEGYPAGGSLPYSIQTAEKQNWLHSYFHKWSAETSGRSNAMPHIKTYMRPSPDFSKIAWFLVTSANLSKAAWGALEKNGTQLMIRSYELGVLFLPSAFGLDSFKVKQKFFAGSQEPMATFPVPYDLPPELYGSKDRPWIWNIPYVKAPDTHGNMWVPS
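AlphaScreen read-out: signal falls as enzyme removes the 3' tyrosine-FITC from a 5'-biotinylated DNA oligo (15 nM, 5 min, RT). Enzyme was E. coli-made recombinant Tdp1 at 1 nM, exposed to compound for 15 min beforehand; beads 10 ug/ml, 10 min.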
TGFb inhibitor = inhibitors of TGF-b signaling. hit rate 1.2% among 410,000. HepG2 CAGA-GFP TGF-b/SMAD3 reporter, GFP fluorescence, 18 h; TGF-beta stimulated, 500 pg/mL final. Potency, µM (highest dose often 46.1 µM), without a hit: at the highest dose activity, negative = inhibition, most hits filed as inhibitors; also: potency is read from the fitted curve at half-maximal effect; % is scaled to controls: 0 for no effect and ±100 for the full control effect; nearly all actives have a fitted effect of over 65% in size
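Inhibition was scored as loss of TGF-beta-induced (500 pg/mL final, 18 hours, 37 degrees C) GFP in HEPG2 cells carrying a CAGA-GFP reporter, in DMEM with 1% FBS. Well GFP was summed per cell; Activity was normalised to unstimulated and stimulated DMSO wells, then concentration-response fitting.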
TDP1 cell noCPT = qHTS for Inhibitors of human tyrosyl-DNA phosphodiesterase 1 (TDP1): qHTS in cells in absence of CPT | DT40 Tdp1-/- hTDP1 cells, no CPT, ATP luminescence, 48 h | Potency, µM (highest dose often 46.2 µM), for the others: at the highest dose activity change, negative = growth inhibition, hits mostly inhibitors | hit rate 15% among 420,000 | AID 686978, 2013; also: potency is read from the fitted curve at half-maximal effect; % is scaled to controls: 0 for no effect and ±100 for the full control effect; nearly all actives have a fitted effect of over 55% in size
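Stably hTDP1-transfected Tdp1-null chicken DT40 cells were treated with library compounds minus camptothecin and grown for at least 48 hr at 37 °C, after which cellular ATP was quantified by luminescence.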
TDP1 cell CPT = DT40-hTDP1 cell growth loss with CPT | hit rate 12% among 420,000 | Potency, µM (titrated, usually from 46.2 µM), for the others: top-dose activity change, negative = growth inhibition, hits mostly inhibitors | chicken DT40 Tdp1-/-;hTDP1 cells + 20 nM CPT, ATP luminescence, 48 h; also: potency is read from the fitted curve at half-maximal effect; % is scaled to controls: 0 for no effect and ±100 for the full control effect; nearly all actives have a fitted effect of over 55% in size
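Chicken DT40 Tdp1-/- cells stably complemented with human TDP1 were seeded at 400 cells/well in medium containing 20 nM camptothecin, exposed to pin-transferred compounds, and grown at 37 °C for at least 48 hr. Viability was read as ATP luminescence.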
HepG2 tox = counter-screen for TGF-b inhibitors: cytotoxicity in HepG2 cells. HepG2 CAGA-GFP viability, ATP luminescence, 18 h. Potency, µM (series often up to 46.1 µM), inactives show at the highest dose activity change, negative = cytotoxicity, usual class: cytotoxic. hit rate 0.76% among 410,000. AID 588856; also: potency is read from the fitted curve at half-maximal effect
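CellTiter-Glo luminescence gave cytotoxicity after 18 hours at 37 degrees C. The cells were HepG2 CAGA-GFP in 1% FBS DMEM, stimulated with 500 pg/mL TGF-beta after compound addition. %Activity was normalised to no-cell wells (complete cell-killing) and DMSO (no toxicity), and curves were fitted and classified.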
An asterisk follows results filed as active; ? = inconclusive; . = no result shown; [ ] = remark or other dose. In the library only some 18% were active in any assay of this set; here they are far more common. Unless noted, calls follow the shape of the dose curve; as a rule, active = well fitted curve in the direction sought with a large enough effect; inconclusive = small, poorly fitted or top-dose-only effect, or another doubt; inactive = no such curve, though single readings can be large; an effect the other way counts as inactive or inconclusive.

SMILES | IL1B secr inh | TDP1 block | TGFb inhibitor | TDP1 cell noCPT | TDP1 cell CPT | HepG2 tox
Cc1c(Cl)ccc2c(C(O)CBr)cc(-c3ccccc3)nc12 (stereo not given) | -86* | . | ? | 16µM* | ? | -63%
CC(C)NC(=O)CSc1nnc(CNC(=O)OC(C)(C)C)n1C | -5 | -1% | 7% | -5% | 12% | 0%
O=[N+]([O-])C1C(c2ccccc2)C12c1ccccc1-c1ccccc12 (stereo not given) | -67* | . | ? | 1µM* | 1µM* | -6%
O=C1C2C3C=CC(C2C(=O)N1CCCO)C1C2C(=O)N(CCCO)C(=O)C2C31 (stereo not given) | 25 | 3% | 0% | -9% | -6% | -28%
COc1ccc(C(=O)Nc2nc(-c3cccs3)cs2)cc1 | -72* | 4% | ? | ? | ? | -36%
CCOC(=O)c1cc(-c2ccccc2)n(CCC(=O)O)c1C | 4 | 6% | -8% | -21% | -26% | 3%
O=C(Cn1cc(S(=O)(=O)Cc2ccccc2F)c2ccccc21)NCc1ccccc1 | . | 4% | 0% | -1% | -13% | -11%
Cc1ccc(N2CCN(c3nc4ccccc4c4nnc(C)n34)CC2)c(C)c1 | . | 6% | 0% | -10% | -7% | -11%
Cc1cc2ccccc2n1CCNC(=O)C(C)Oc1ccccc1 (stereo not given) | -17 | 10% | 0% | -20% | 23µM* | -18%
CN(C)c1ccc(-c2cccc(C3CC=CC4C3C(=O)N(Cc3ccccc3)C4c3ccc(C(F)(F)F)cc3)c2)cc1 (stereo not given) | 27 | 18% | -24% | 23µM* | 12µM* | -3%
O=C(NC1CC(=O)N(c2ccc(F)cc2)C1)C1CCCC1 (stereo not given) | . | -3% | -32% | 2% | 4% | -3%
O=C(Cn1cc(S(=O)(=O)Cc2ccc(F)cc2)c2ccccc21)NCc1ccccc1Cl | . | 5% | 0% | 21µM* | ? | -30%
CC1(C(=O)NS(=O)(=O)C2CC2)CCN(C(=O)c2ccccc2C(F)(F)F)C1 (stereo not given) | 11 | . | -4% | -1% | -20% | -22%
CN(CCc1ccccc1)C(=O)c1ccc(NC(=O)Cc2ccc(NC(=O)C3CCN(S(=O)(=O)c4cccc([N+](=O)[O-])c4)CC3)cc2)cc1 | 37 | . | -17% | 9.2µM* | ? | -9%
COc1ccc(-c2noc(-c3ccc(N4CCCC4)c([N+](=O)[O-])c3)n2)cc1OC | . | 3% | 0% | -16% | ? | 8%
CN(CC(=O)Nc1ccc(Cl)c(Cl)c1)C(=O)/C=C/c1ccc(F)cc1 | -1 | 3% | 0% | -25% | -9% | 4%
CC(=O)c1cn(C)c(=O)n(C)c1=O | 16 | 3% | -5% | 7% | 1% | 3%
COc1cc(-c2nn3c(-c4ccccn4)nnc3s2)cc(OC)c1OC | . | 2% | . | . | . | .
Cc1ccc2nc(/C(C#N)=C\c3ccc(N4CCOCC4)o3)[nH]c2c1 | -12 | 2% | 108% | 21µM* | 13µM* | -19%
CCc1ccc(CN(C)CC(=O)Nc2ccc(S(=O)(=O)N3CCOCC3)cc2)cc1 | 0 | 2% | -10% | ? | ? | -24%
Cc1ccc2ncc(C)c(C)c2c1 | . | . | -3% | -10% | -2% | 2%
COc1cc(/C=C/c2ccc3cccc([N+](=O)[O-])c3n2)ccc1OCC#N | -13 | 5% | 12% | 3.7µM* | 5.8µM* | 3%
O=C(NCc1ccc(Cl)c(Cl)c1)c1cc(C2CCCCN2C(=O)c2ccccc2)on1 (stereo not given) | ? | . | ? | 13µM* | 18µM* | -19%
O=C(NC(=S)Nc1cccc2[nH]ncc12)c1ccccc1 | 10 | 6% | 5% | -16% | -2% | 3%
COc1cc2c(C#N)c(N3CCCCC3)nc(N)c2c(N)n1 | ? | -1% | -5% | 13µM* | 9.2µM* | 1%
SMILES | IL1B secr inh | TDP1 block | TGFb inhibitor | TDP1 cell noCPT | TDP1 cell CPT | HepG2 tox
O=C(Nc1nc2ccccc2n1CCN1CCOCC1)c1ccc(Cn2cc([N+](=O)[O-])cn2)o1 | -8 | 4% | 1% | -21% | 16µM* | 3%
Oc1cc(-c2nc3ccccc3s2)cc2c1OCCN(Cc1cccn1-c1ncccn1)C2 | . | . | . | 16µM* | -5%[9.04 µM] | .
CC(C)C[C@H]1CN([C@@H](CC(C)C)CN2CCCC2CN2C(=S)NC[C@@H]2Cc2ccccc2)C(=S)N1CCc1ccccc1 (stereo not given in full) | 12 | . | . | ? | ? | .
COCCNc1nc(Nc2ccccc2Cl)c2sccc2n1 | -11 | . | ? | 23µM* | ? | -23%
OCC1(Cc2cccc(C(F)(F)F)c2)CCN(Cc2cc(F)cc(F)c2)CC1 | -77* | 0% | ? | ? | ? | -46%
COc1cccc(C(=O)N2c3ncnn3C3(CCCCC3)[C@@H]3CCCC[C@@H]32)c1 | . | 5% | -23% | ? | ? | -40%
COC(=O)NCc1ccc(Cl)c(Cl)c1 | -8 | 5% | 15% | -16% | ? | -1%
COc1cccc(SCc2noc(C(=O)NCC3CC3)c2C(=O)NCC2CC2)c1 | -7 | . | ? | ? | ? | -16%
O=C(COc1ccccc1Cl)N1CCNC1=O | -10 | -2% | -1% | -2% | -23% | -2%
Brc1ccccc1Cn1c(-c2cscn2)nc2ccccc21 | -6 | -2% | 13% | ? | 23µM* | -36%
Cc1ccc(NC(=O)CN(C)CC(=O)Nc2ccc(N3CCOCC3)cc2)cc1F | -8 | 3% | -7% | ? | -30% | -15%
CCn1cc(C(=O)N2CCN(c3ccccc3)CC2)c(=O)c2cc(S(=O)(=O)N(C)C3CCCCC3)ccc21 | . | -5% | ? | -26% | -9% | -2%
Cc1ccc(-n2sc3ccccc3c2=O)cc1S(=O)(=O)N1CCCCC1 | -106* | 8% | ? | 2.9µM* | 2.3µM* | -52%
O=C(COC(=O)c1ccccc1OCC(=O)Nc1ccc(Br)cc1)Nc1ccccc1 | 12 | 2% | -11% | ? | ? | -38%
C[C@H](O)[C@@H]1C(=O)N2CCc3ccc(N4CCN(C)CC4)cc3[C@@H]2C[C@@H]1N(C)C(=O)c1ccco1 | 9 | . | 2% | -16% | 0% | 1%
CCCn1c(=O)c2c(nc3n2CCCN3CCc2ccccc2)n(C)c1=O | 1 | . | 6% | ? | ? | -22%
CC(C)(C)OC(=O)N1CCCN(C(c2ccnc3ccccc23)c2nnnn2-c2ccc3c(c2)OCCO3)CC1 (stereo not given) | -13 | . | . | 3.7µM* | ? | .
Cc1c(-c2ccc(O)cc2)nn(-c2ccc(O)cc2)c1-c1ccc(OCCN2CCCCC2)cc1 | . | 19%[56.1 µM] | . | 30µM* | 19µM* | .
Cn1c(N)c(S(=O)(=O)NCc2ccc(F)cc2)c(=O)n(C)c1=O | 5 | 3% | 9% | 10% | 7% | -16%
O=C(CCc1c[nH]c2ccccc12)N1CCC(n2c(C3CCCO3)nc3cc(C(F)(F)F)ccc32)CC1 (stereo not given) | . | . | . | -13% | 10%[9.04 µM] | .

Assay outcomes deposited in PubChem by National Center for Advancing Translational Sciences (NCATS).
